# Assay results from PubChem BioAssay AID743461 (Broad Institute, 2014).
# The list shows a part of the results. Values without a mark were called inactive.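 How the source made its calls: active means fitted dose curve reaching 40% activity at or below the highest valid dose tested; inconclusive means flat fit between 30% and 70%, or an unusable fit; inactive means the rest.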
# Test: COX5a mRNA reduction in C2C12 myotubes – cell-based, RT-qPCR, cherry-picked samples, dose response (AID 743461)
# Details: C2C12 myotubes PGC-1a adenovirus, at 0.0285 µM
structure (smiles),measurement,value
N#Cc1ccc(-c2ccc(C3[C@@H]4CN(S(=O)(=O)c5ccc(F)cc5)C[C@H]3N4)cc2)cc1 (stereo partly specified),maximal activity,-35.2%
